{
  "source": "PubChem BioAssay AID1850",
  "about": "(Southern Research Specialized Biocontainment Screening …, 2009)",
  "note": "About 1,000 (0.32%) of roughly 310,000 compounds were called active. The list is a sample of the results. Results with a measured potency or affinity are listed apart. Values without a mark were called inactive. The rule behind the calls is not given here.",
  "data": [
    {"assay": "PhoP regulon inhibitors, Salmonella typhi PhoP promoter GFP reporter, confirmatory (AID 1850);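 note: 0% = induced wells with vehicle and 100% = uninduced wells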", "conditions": "fluorescence, 4 h, at 50 µM, stronger effect = higher value", "units": {"inhibition": "%"}, "values": [
      {"smiles": "Nc1nonc1-n1nnc(C(=O)N/N=C/c2ccc(F)cc2)c1-c1ccc2c(c1)OCO2", "inhibition": 3.99},
      {"smiles": "CC(C)c1ccc(NC(=O)C2CCN(S(C)(=O)=O)CC2)cc1", "inhibition": 9.77},
      {"smiles": "O=C(CN1CCN(c2ccccn2)CC1)NC1CCCC1", "inhibition": -2.6},
      {"smiles": "CC[C@H]1OC(=O)[C@H](C)[C@@H](O[C@H]2C[C@@](C)(OC)[C@@H](O)[C@H](C)O2)[C@H](C)[C@@H](O[C@@H]2O[C@H](C)C[C@H](N(C)C)[C@H]2O)[C@](C)(O)C[C@@H](C)C(=NOCOCCOC)[C@H](C)[C@@H](O)[C@]1(C)O", "inhibition": -1.81},
      {"smiles": "CCOC(=O)CCC(=O)O[C@H]1[C@H](O[C@@H]2[C@@H](C)[C@H](O[C@H]3C[C@@](C)(OC)[C@@H](O)[C@H](C)O3)[C@@H](C)C(=O)O[C@H](CC)[C@@](C)(O)[C@H](O)[C@@H](C)C(=O)[C@H](C)C[C@@]2(C)O)O[C@H](C)C[C@@H]1N(C)C", "inhibition": 12.7},
      {"smiles": "CCC1OC(=O)C(C)C(OC2C[C@@](C)(OC)C(O)C(C)O2)C(C)C(O[C@@H]2OC(C)CC(N(C)C)C2O)[C@](C)(O)CC(C)C(=NOCOCCOC)C(C)C(O)[C@]1(C)O", "note": "(some centres not stated)", "inhibition": 2.39},
      {"smiles": "COc1ccccc1C(C(=O)NCc1ccc(F)cc1)N(C(=O)c1csnn1)C1CC1", "note": "(configuration not stated)", "inhibition": -0.44},
      {"smiles": "CCN(CC)S(=O)(=O)c1ccc(OC)c(NC(=O)c2ccc(-n3cncn3)c([N+](=O)[O-])c2)c1", "inhibition": 1.29},
      {"smiles": "O=C(Cn1c(=O)oc2ccccc21)NCCc1ccccc1", "inhibition": -10.1},
      {"smiles": "Cc1cc(C)cc(NC(=O)CSc2nccn2Cc2ccco2)c1", "inhibition": -0.51},
      {"smiles": "COc1cc(CNC2CCCC2)cc(Cl)c1OCc1ccc(F)cc1", "inhibition": 7.58},
      {"smiles": "COc1ccccc1CCNCc1ccc(OC)c(OCc2ccccc2)c1", "inhibition": -4.13},
      {"smiles": "OCCNCc1ccc(OCc2ccc(Cl)cc2Cl)cc1", "inhibition": 6.74},
      {"smiles": "COc1cc(CNCCO)cc(Br)c1OCc1ccccc1Cl", "inhibition": 9.5},
      {"smiles": "OCCCCNCc1ccc(OCc2ccccc2Cl)cc1", "inhibition": 26.2},
      {"smiles": "COc1cc(CNCCO)cc(Cl)c1OCc1ccccc1Cl", "inhibition": -3.95},
      {"smiles": "COc1cc(CNC2CCCC2)cc(Cl)c1OCc1ccccc1F", "inhibition": 11.7},
      {"smiles": "COc1cc(CNCCc2ccccc2)ccc1OCc1ccc(Cl)nc1", "inhibition": 26.7},
      {"smiles": "CC1(C)CC(=O)C2=C(C1)OC(N)=C(C#N)C21C(=O)N2CCCc3cccc1c32", "note": "(configuration not stated)", "inhibition": -2.22},
      {"smiles": "CN(C(=O)COC(=O)c1ccc2[nH]c3c(c2c1)CCCC3)C1CCS(=O)(=O)C1", "note": "(configuration not stated)", "inhibition": -8.01},
      {"smiles": "Cc1ccc(OCCCCN2CCC(C)CC2)cc1", "inhibition": 15.9},
      {"smiles": "COc1cc(CNCc2ccccc2)cc(Cl)c1OC", "inhibition": 4},
      {"smiles": "COc1cc(CNC(C)(C)CO)cc(Br)c1OCc1ccc(Cl)cc1Cl", "inhibition": 0.08},
      {"smiles": "CCOc1cc(CNCCc2ccc(S(N)(=O)=O)cc2)cc(Cl)c1OCc1ccccc1", "inhibition": 13},
      {"smiles": "CCOc1cc(CNCCO)cc(Br)c1OCc1ccc(Cl)cc1Cl", "inhibition": 8.42},
      {"smiles": "CC(C)c1ccc(Nc2c([N+](=O)[O-])c(=O)n(C)c3ccccc23)cc1", "inhibition": 2.08},
      {"smiles": "Cc1ccc2nsnc2c1S(=O)(=O)NCc1ccncc1", "inhibition": -2.24},
      {"smiles": "Cc1onc(-c2ccccc2)c1-c1nnc(-c2ccccc2C(F)(F)F)o1", "inhibition": 0.63},
      {"smiles": "C=CCN(c1nc(C)cc(OC)n1)S(=O)(=O)c1ccc(C)cc1", "inhibition": 0.2},
      {"smiles": "CC(C)(C)c1nnc(NC(=O)c2cccs2)s1", "inhibition": 10.7},
      {"smiles": "CN1CCN(c2ccc(C(F)(F)F)cc2N)CC1", "inhibition": 2.28},
      {"smiles": "Cc1nc2cc(C(F)(F)F)ccc2n1C", "inhibition": 1.93},
      {"smiles": "O=C(Nc1ccccc1C(=O)Nc1ccccn1)c1cc(F)c(F)cc1Cl", "inhibition": -1.17},
      {"smiles": "Cc1ccc[n+](-c2nc3ccccc3nc2[N-]S(=O)(=O)c2ccccc2)c1", "inhibition": -11.4},
      {"smiles": "O=C(/C=C/c1ccc2c(c1)OCO2)c1cccnc1", "inhibition": 0.98},
      {"smiles": "O=C(Cn1nc(C(F)(F)F)c2c1CCC2)Nc1ccccc1C(F)(F)F", "inhibition": -9.91},
      {"smiles": "Cn1c(NC(=O)C[n+]2cc(-c3ccc(Cl)cc3)n3c2CCC3)cc(=O)n(C)c1=O", "inhibition": 11.1},
      {"smiles": "O=C(C[n+]1cc(-c2ccc(Cl)cc2)n2c1CCCCC2)c1ccccc1", "inhibition": 1.54},
      {"smiles": "CC1CCC(C(C)C)C(OC(=O)C[n+]2cc(-c3ccc(Cl)cc3)n3c2CCCCC3)C1", "note": "(configuration not stated)", "inhibition": 10.8},
      {"smiles": "COc1ccc(-c2c[n+](CC(=O)OC3CC(C)CCC3C(C)C)c3n2CCC3)cc1", "note": "(configuration not stated)", "inhibition": 1.91},
      {"smiles": "CCc1ccc(Nc2nnc(SCc3cc(=O)n4ccsc4n3)s2)cc1", "inhibition": -7.77},
      {"smiles": "CCCCNCCCOc1cc(Cl)ccc1Cl", "inhibition": 6.78},
      {"smiles": "CCCCNCCCOc1cccc(Cl)c1", "inhibition": 2.53},
      {"smiles": "O=C(NCCO)c1cccc(Cl)c1", "inhibition": -3.96},
      {"smiles": "O=C1CCC([N+](=O)[O-])C(c2cc3c(cc2Cl)OCO3)N1", "note": "(configuration not stated)", "inhibition": 3.32},
      {"smiles": "COC(=O)c1cc(C(=O)c2ccc(Cl)cc2)n2c(=O)/c(=C\\N(C)C)sc12", "inhibition": 4.66},
      {"smiles": "O/N=C/c1ccc(OCc2ccccc2)c(Br)c1", "inhibition": 17.4},
      {"smiles": "O/N=C/c1ccc(OCc2ccccc2F)c(Cl)c1", "inhibition": -2.37},
      {"smiles": "Cc1cc(C)cc(NC(=O)CSc2nc3ccccc3nc2N2CCCC2)c1", "inhibition": 11.5},
      {"smiles": "CN(C)CCCNc1c2c(nc3ccccc13)CCC2", "inhibition": 5.26},
      {"smiles": "CNCCc1c[nH]c2ccccc12", "inhibition": 10.1},
      {"smiles": "CN(C)CCCNc1nc(-c2ccccc2)nc2ccccc12", "inhibition": -2.17},
      {"smiles": "OCCNc1c2ccccc2nc2ccccc12", "inhibition": 11.8},
      {"smiles": "Fc1cccc(NCCc2c[nH]c3ccccc23)n1", "inhibition": 3.37},
      {"smiles": "OCCNc1c2c(nc3ccccc13)CCCC2", "inhibition": -3.18},
      {"smiles": "N#CCCN(C(=O)COC(=O)c1ccc(CNS(=O)(=O)c2ccc(F)c(Cl)c2)cc1)c1ccc(F)cc1", "inhibition": -2.96},
      {"smiles": "Cc1ccc(CNC(=O)C2CCCN(c3nn4c(=O)cc(C)nc4s3)C2)cc1", "note": "(configuration not stated)", "inhibition": -0.07}
    ]}
  ]
}
